# PubChem BioAssay AID652001 (The Scripps Research Institute Molecular Screening Center, 2013)
# Target: Acyl-protein thioesterase 2 (Homo sapiens) (UniProt O95372)
# Assay: LYPLA2 enzyme kinetics with inhibitors – biochemical, substrate-based fluorescence, Ki, Km, Vmax, late-stage follow-up (AID 652001)
# Settings: recombinant LYPLA2, resorufin acetate hydrolysis fluorescence, measured here: LYPLA2 (no test compound); Km: enzyme Km; Vmax: enzyme Vmax
# Sequence of Acyl-protein thioesterase 2 (Homo sapiens) (O95372 whole entry, looked up): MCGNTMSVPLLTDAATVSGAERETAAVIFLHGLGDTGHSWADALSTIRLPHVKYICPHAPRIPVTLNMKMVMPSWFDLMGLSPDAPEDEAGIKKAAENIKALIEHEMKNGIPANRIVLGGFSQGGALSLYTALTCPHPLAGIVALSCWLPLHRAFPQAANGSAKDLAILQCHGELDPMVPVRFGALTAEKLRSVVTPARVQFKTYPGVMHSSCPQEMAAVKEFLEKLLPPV
smiles,measurement,value
COc1ccc(N2CCN(C(=O)c3cc4c(s3)-c3ccccc3S(=O)(=O)C4)CC2)cc1,Km,24.4 µM
same,Vmax,13.8 nM
